Rows were chosen to be rich in hits. Some 5.3% of all compounds tested hit in one or more screens of this group.
CtBP-E1A inh: qHTS Assay for Inhibitors of the CtBP/E1A Interaction; 340,000 compounds, 0.49% hits; CtBP / adenovirus E1A interaction (AlphaScreen); AlphaScreen GST-E1A/His-CtBP binding, 1536-well; hits give low values; activity change, % (no concentration beside the values); AID 651724, 2012; in the data active = activity change below about -65%; inconclusive = mostly about -30% to -63%; also: % is scaled to controls: 0 for no effect and ±100 for the full control effect
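GST-E1A and His-tagged CtBP (125 nM each as 5X stock) were preincubated with pin-transferred compound for 2 h at 37 °C in the dark, then glutathione donor and nickel acceptor beads were added for 1 h before AlphaScreen reading.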
Six1-Eya2 blk: qHTS Assay for Inhibitors of the Six1/Eya2 Interaction; AlphaScreen GST-Six1/His-Eya2 binding, biochemical; hits give low values; activity change, % (test concentration not listed); 360,000 compounds, 0.56% hits; in the data active = activity change below about -65%; inconclusive = mostly about -30% to -63%; also: % is scaled to controls: 0 for no effect and ±100 for the full control effect
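AlphaScreen luminescence read after one hour at 37 °C in darkness. Pin-transferred compounds met GST-Six1 and His-Eya2 protein (5X stock 250 nM/500 nM) plus glutathione donor and Ni-chelate acceptor beads (5X, 50 ug/mL).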
HP1b chromo inh: HTS for Inhibitors of HP1-beta Chromodomain Interactions with Methylated Histone Tails. AlphaScreen HP1-beta / biotin-H3K9me3 peptide binding. Potency, µM (series often up to 114 µM), without a hit: at the highest dose activity change, negative = inhibition, actives largely listed as inhibitors. 390,000 compounds, 0.56% hits. AID 540317, 2011; also: potency is read from the fitted curve at half-maximal effect; nearly all actives have a fitted effect of over 70% in size
Target sequence (P83916 whole entry, looked up): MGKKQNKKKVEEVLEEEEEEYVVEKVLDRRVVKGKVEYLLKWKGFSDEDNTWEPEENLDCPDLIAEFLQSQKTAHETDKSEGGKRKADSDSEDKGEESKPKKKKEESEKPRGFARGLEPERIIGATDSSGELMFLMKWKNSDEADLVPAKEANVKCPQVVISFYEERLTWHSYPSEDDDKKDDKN
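AlphaScreen: HP1-beta (50 nM) preformed 30 min with biotin-H3(1-18)K9me3 peptide (50 nM) in PBS pH 7.4, 0.01% Tween-20. Compound added for 30 min at RT, then streptavidin donor/nickel chelate acceptor beads (10 ug/mL) for 30 min.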
BAZ2B inh: qHTS Assay for Inhibitors of BAZ2B; Potency, µM (doses to about 114 µM), inactives show at the highest dose activity change, negative = inhibition, most hits filed as inhibitors; Bromodomain adjacent to zinc finger domain protein 2B (Homo sapiens), Q9UIF8; 360,000 compounds, 4.4% hits; AlphaScreen BAZ2B-H3K14Ac peptide displacement; also: potency is read from the fitted curve at half-maximal effect; % is scaled to controls: 0 for no effect and ±100 for the full control effect; nearly all actives have a fitted effect of over 60% in size
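Multi-concentration screen (max 110 uM) measuring displacement of acetylated histone H3 peptide from BAZ2B by AlphaScreen, using 50 nM protein, 50 nM peptide and 10 ug/mL streptavidin donor plus Ni-chelate acceptor beads.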
TDP1 inh: qHTS Assay for Inhibitors of Tyrosyl-DNA Phosphodiesterase (TDP1). recombinant TDP1, AlphaScreen DNA substrate cleavage. Potency, µM (doses to about 130 µM), for the others: top-dose activity change, negative = inhibition, usual class: inhibitors. 350,000 compounds, 0.28% hits; also: potency is read from the fitted curve at half-maximal effect; % is scaled to controls: 0 for no effect and ±100 for the full control effect; nearly all actives have a fitted effect of over 40% in size
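E. coli-derived human Tdp1, 1 nM final. Cpd preinc 15 min RT; substrate 15 nM final, 5 min RT; AS bead mix 10 ug/ml final, 10 min RT. Signal loss = tyrosine-FITC cleavage. No-enzyme wells = max signal.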
JMJD2A Tudor: qHTS Assay for Inhibitors of JMJD2A-Tudor Domain; Potency, µM (highest dose often 114 µM), without a hit: at the top dose activity change, negative = inhibition, usual class: inhibitors; AID 504339, 2011; AlphaScreen JMJD2A-Tudor / H3K4me3 peptide binding; Lysine-specific demethylase 4A (Homo sapiens), O75164; 390,000 compounds, 4.4% hits; also: potency is read from the fitted curve at half-maximal effect; % is scaled to controls: 0 for no effect and ±100 for the full control effect; nearly all actives have a fitted effect of over 50% in size
The depositor's hits bear a star; ? = inconclusive; / = not tested or not shown; [ ] = dose if it differs, or a comment. Unless noted, calls follow the shape of the dose curve; as a rule, active = well fitted inhibition curve with a large enough effect; inconclusive = small, poorly fitted or top-dose-only effect; inactive = no such curve, though single readings can be large or run the other way.

SMILES	CtBP-E1A inh	Six1-Eya2 blk	HP1b chromo inh	BAZ2B inh	TDP1 inh	JMJD2A Tudor
O=C(O)c1cccc(NC(=O)c2ccc3c(c2)C(=O)N(Cc2ccco2)C3=O)c1	-1	-17	25%	?	50µM*	-13%
O=C(O)c1ccc(COc2ccc3ccccc3c2/C=C2/NC(=O)N(c3ccccc3)C2=O)cc1	-10	-6	8%	-36%	-2%	-35%
CC(=O)c1ccc(N2CCN(C(=O)c3cc(S(=O)(=O)N4CCCCCC4)cn3C)CC2)cc1	/	/	16%[57 µM]	-21%	-1%	-20%
O=C(Nc1nccs1)c1cc(-c2ccco2)nc2ccccc12	?	?	-6%	50µM*	-2%	-32%
CCOc1ccc(-n2cc(C(=O)Nc3ccccc3OCC)c3cc(OC)c(OC)cc3c2=O)cc1	/	/	-2%	-4%	9%	-20%
N#Cc1ccc(OCC(=O)NNC(=S)NC(=O)C2CC2)cc1	-13	-17	24%	/	2%	28µM*
COc1ccc(OC)c(C(=O)CSc2ncc3c(n2)-c2ccccc2N(Cc2ccccc2C)S3(=O)=O)c1	/	/	29%	-10%	0%	5%
O=C1NC(=Nc2ccccc2)S/C1=C\C=C\c1ccco1	-10	?	?	25µM*	3%	50µM*
CCOc1ccccc1CNC(=O)c1cc2oc3ccccc3c2n1C	-13	-15	-8%	-30%	2%	?
N/C(=N\NC(=O)Nc1ccc(Cl)cc1)c1ccccn1	-76*	?	-1%	16µM*	6%	45µM*
COCCCn1c(=N)c(C(=O)NCc2ccco2)cc2c(=O)n3ccccc3nc21	/	/	26%	-16%	/	-32%
Cn1c(=S)[nH]c2cc(C(=O)N3CCN(Cc4cccs4)CC3)ccc2c1=O	/	/	57%	/	/	-10%
Cc1nc(C/C(=N\Nc2ccccc2)c2ccc(O)cc2O)cs1	-3	-10	?	50µM*	10%	50µM*
Cn1cc(C(=O)N2CCN(c3cccc(C(F)(F)F)c3)CC2)c2c3ccccc3n(C)c2c1=O	/	/	17%	-28%	6%	-25%
Cc1ccc(-c2csc(NC(=O)c3ccno3)n2)cc1	0	-15	24%	?	4%	79µM*
CC1=C(C(=O)OC2CCCC2)C(c2cccc(Cl)c2Cl)CC(=O)N1 (stereo unspecified)	/	/	30%	-1%	2%	-6%
CCCCC#CC1C=CC(Oc2cc(OC)c(OC)c(OC)c2)C(CO)O1 (stereo unspecified)	/	/	/	/	9%[21 µM]	/
CC[N+](C)(CC)CCC(c1ccccc1)C1CCCCC1 (stereo unspecified)	8	6	?	50µM*	/	?
Cc1c(Cl)cccc1NC(=O)c1ccc2c(c1)nnn2C1CCCC1	/	/	2%	1%	0%	-16%
O=C(Cc1ccccc1)NC1CC(=O)N(c2ccc3c(c2)OCCO3)C1 (stereo unspecified)	/	/	54%	6%	3%	-11%
Cc1ccc(CNS(=O)(=O)c2ccc3[nH]c4c(c3c2)CCCCC4)cc1	/	/	3%	-3%[57.1 µM]	1%	-15%
CCc1ccc2c(c1)C(C)=CC(C)(C)N2	-6	-26	-24%	?	-3%	?
Cc1sc2ncnc(NCC(c3ccco3)N(C)C)c2c1C (stereo unspecified)	-5	0	?	7%	4%	1.6µM*
CCc1ccccc1NC1=NCC(=O)N1Cc1ccccc1	-2	3	32%	79µM*	0%	0%
Cc1nn(CCCC(=O)NCCc2ccc(Cl)cc2)c(=O)c2c1sc1ccccc12	/	/	32µM*	25µM*	6%	7.9µM*
CN(C(=O)CN1C(=O)/C(=C/c2ccccc2F)SC1=S)C1CCS(=O)(=O)C1 (stereo unspecified)	3	-1	52%	45µM*	9%	-3%
